Test results as given in the supplement of paper PMC13380429.

System: Vero E6 infected with SARS-CoV-2
Experiment: inhibition of SARS-CoV-2 cytopathic effect; higher = more antiviral protection, active = above 15
Details: 48 h

Measured: inhibition of SARS-CoV-2 cytopathic effect

Oc1c(Cl)cc(Cl)c(Cl)c1Cc1c(O)c(Cl)cc(Cl)c1Cl [hexachlorophene]
inactive: 1 nM 0.56% | 8.33 nM 1.77% | 100 nM 0.2% | 833.33 nM 2.38% | 10000 nM 8.62%

CCNC(=O)[C@@H]1CCCN1C(=O)[C@H](CCCNC(=N)N)NC(=O)[C@H](CC(C)C)NC(=O)[C@@H](C)NC(=O)[C@H](Cc1ccc(O)cc1)NC(=O)[C@H](CO)NC(=O)[C@H](Cc1c[nH]c2ccccc12)NC(=O)[C@H](Cc1cnc[nH]1)NC(=O)[C@@H]1CCC(=O)N1 [alarelin]
inactive: 1 nM -0.73% | 8.33 nM -1.67% | 100 nM 0.97% | 833.33 nM 1.34% | 10000 nM -0.57%

CCN(CCCCOC(=O)c1ccc(OC)c(OC)c1)C(C)Cc1ccc(OC)cc1 (stereo not given) [mebeverine]
inactive: 1 nM 1.37% | 8.33 nM -1.75% | 100 nM -0.83% | 833.33 nM -1.35% | 10000 nM -3.11%

C[C@]12CCC(=O)C=C1C=C[C@@H]1[C@@H]2CC[C@@]2(C)[C@H]1CC[C@@]2(O)CCC(=O)O [potassium-canrenoate]
inactive: 1 nM -4.66% | 8.33 nM -2.95% | 100 nM 2.67% | 833.33 nM 3.81% | 10000 nM 0.36%

Cc1oc(-c2ccccc2)nc1CCC(=O)c1ccc(CC2SC(=O)NC2=O)cc1 (stereo not given) [darglitazone]
inactive: 1 nM 2.44% | 8.33 nM 3.08% | 100 nM -5.6% | 833.33 nM -5.76% | 10000 nM -1.67%

CCOC(=O)Nc1ccc2c(c1)N(C(=O)CN(C)C)c1ccccc1CC2 [tiracizine]
inactive: 1 nM 3.29% | 8.33 nM -0.87% | 100 nM -0.27% | 833.33 nM 1.89% | 10000 nM 0.68%

C[C@H]1C[C@@H]2[C@H]([C@@H](O)C[C@@]3(C)[C@H]2CC[C@]3(O)C(=O)COC(=O)CCC(=O)O)[C@@]2(C)C=CC(=O)C=C12 [methylprednisolone-sodium-succinate]
inactive: 1 nM -0.2% | 8.33 nM 2.8% | 100 nM 0.5% | 833.33 nM -0.11% | 10000 nM -2.89%

O=c1c(-c2ccc(O)cc2)coc2c([C@@H]3O[C@H](CO)[C@@H](O)[C@H](O)[C@H]3O)c(O)ccc12 [kakonein]
inactive: 1 nM -2.72% | 8.33 nM -3.42% | 100 nM -3.81% | 833.33 nM -5.79% | 10000 nM -6.74%

Cc1ccc(C)c(OCCCC(C)(C)C(=O)O)c1 [gemfibrozil]
inactive: 1 nM 0.62% | 8.33 nM -0.19% | 100 nM -0.2% | 833.33 nM 0.31% | 10000 nM -0.46%

CCOC(=O)[C@H](CCc1ccccc1)N[C@@H](C)C(=O)N(CC(=O)O)C1Cc2ccccc2C1 [delapril]
inactive: 1 nM -1.82% | 8.33 nM 0.71% | 100 nM 2.57% | 833.33 nM 2.28% | 10000 nM -1.55%

C[C@]12CCC(=O)C[C@@H]1CC[C@@H]1[C@@H]2CC[C@]2(C)[C@@H](O)CC[C@@H]12 [Dihydrotestosterone]
inactive: 1 nM -0.75% | 8.33 nM -1.02% | 100 nM -1.92% | 833.33 nM -2.8% | 10000 nM -3.3%

C=CCNC1=C2C[C@@H](C)C[C@H](OC)[C@H](O)[C@@H](C)/C=C(\C)[C@H](OC(N)=O)[C@@H](OC)/C=C\C=C(/C)C(=O)NC(=CC1=O)C2=O [tanespimycin]
inactive: 1 nM -1.35% | 8.33 nM -0.13% | 100 nM -4.27% | 833.33 nM -0.63% | 10000 nM 3.92%

N[C@@H](CCNCc1ccc(Cl)cc1)C(=O)N1CCCCC1
inactive: 1 nM 0.82% | 8.33 nM -0.55% | 100 nM -2.08% | 833.33 nM -1.49% | 10000 nM -1.28%

C[C@@](Cc1ccc(O)c(O)c1)(NN)C(=O)O [carbidopa]
inactive: 1 nM -5% | 8.33 nM -1.47% | 100 nM -3.59% | 833.33 nM -2.28% | 10000 nM -0.52%

COc1ccc2[nH]cc(C3=CCNCC3)c2c1
inactive: 1 nM 1.62% | 8.33 nM -0.77% | 100 nM 0.86% | 833.33 nM -2.22% | 10000 nM -3.05%

Cc1nc(N)sc1CCN [amthamine]
inactive: 1 nM -1.84% | 8.33 nM -1.83% | 100 nM -2.06% | 833.33 nM 0.97% | 10000 nM 0.76%

O=C1[C@H](CC[C@H](O)c2ccc(F)cc2)[C@@H](c2ccc(O)cc2)N1c1ccc(F)cc1 [ezetimibe]
inactive: 1 nM 0.31% | 8.33 nM 0.64% | 100 nM -0.99% | 833.33 nM 2.19% | 10000 nM 5.44%

Oc1cc(O)cc(O)c1 [phloroglucin]
inactive: 1 nM 3.42% | 8.33 nM 1.38% | 100 nM 2.28% | 833.33 nM 2.17% | 10000 nM -2.03%

Nc1ccc(C(=O)Oc2ccccc2)c(O)c1 [phenyl-aminosalicylate]
inactive: 1 nM -11% | 8.33 nM -5.77% | 100 nM -10.6% | 833.33 nM -10.7% | 10000 nM -9.73%

CC(C)C[C@@H]1NC(=O)[C@@H](C(C)C)NC(=O)[C@@H]2CCCN2C(=O)[C@@H](CC(=O)O)NC(=O)[C@@H](Cc2c[nH]c3ccccc23)NC1=O
inactive: 1 nM -2.63% | 8.33 nM 1.4% | 100 nM -0.29% | 833.33 nM -0.26% | 10000 nM -0.15%

CN(C)CCOC(c1ccccc1)c1ccccc1 [diphenhydramine]
inactive: 1 nM 0.83% | 8.33 nM 0.08% | 100 nM -0.85% | 833.33 nM 0.48% | 10000 nM -0.92%

CC(C)N1CCN(c2ccc(OCC3COC(Cn4cncn4)(c4ccc(Cl)cc4Cl)O3)cc2)CC1 (stereo not given) [terconazole]
inactive: 1 nM 1.55% | 8.33 nM 0.07% | 100 nM 4.2% | 833.33 nM -1.24% | 10000 nM 11.5%

CC(C)(C)C(=O)OCC(=O)[C@H]1CC[C@H]2[C@@H]3CCC4=CC(=O)CC[C@]4(C)[C@H]3CC[C@]12C [desoxycorticosterone-pivalate]
inactive: 1 nM -1.6% | 8.33 nM 0.71% | 100 nM -0.4% | 833.33 nM -0.12% | 10000 nM 0.98%

Cc1cc(C(N)=O)ccc1-n1c(CCC(=O)O)ccc1-c1ccc(-n2ccnc2)cc1
inactive: 1 nM -3.46% | 8.33 nM 2.86% | 100 nM 2.45% | 833.33 nM -1.56% | 10000 nM -2.98%

CCOc1ccc(S(=O)(=O)O)c2cccnc12 [actinoquinol]
inactive: 1 nM 0.25% | 8.33 nM 0.94% | 100 nM 0.78% | 833.33 nM 1.14% | 10000 nM -3.36%

Cc1cc(=O)[nH]c(=S)[nH]1 [methylthiouracil]
inactive: 1 nM 0.85% | 8.33 nM 2.29% | 100 nM -0.49% | 833.33 nM 1.73% | 10000 nM -0.31%

CN(C)C(=N)NC(=N)N [metformin]
inactive: 1 nM 0.25% | 8.33 nM 1.14% | 100 nM 2.76% | 833.33 nM 1.97% | 10000 nM 5.07%

O=C1C2C=Nc3ccccc3C2=NN1c1ccc(Cl)cc1 (stereo not given)
inactive: 1 nM 0.17% | 8.33 nM -0.02% | 100 nM 1.99% | 833.33 nM 3.3% | 10000 nM -0.09%

C[C@H](CS)C(=O)N1CCC[C@H]1C(=O)O [captopril]
inactive: 1 nM -1.79% | 8.33 nM 0.97% | 100 nM -2.39% | 833.33 nM -1.5% | 10000 nM -0.97%

COc1cc2nc(C3CC3)nc(N3CCN(c4ccccc4OC)CC3)c2cc1OC
inactive: 1 nM -1.86% | 8.33 nM -1.01% | 100 nM -1.01% | 833.33 nM 1.94% | 10000 nM -4.17%

CC(C)[C@]12O[C@H]1[C@@H]1O[C@]13[C@]1(O[C@H]1C[C@H]1C4=C(CC[C@@]13C)C(=O)OC4)[C@@H]2O [triptolide]
inactive: 1 nM -1.16% | 8.33 nM -2.32% | 100 nM -12.1% | 833.33 nM -9.06% | 10000 nM -8.11%

O=CN1CCC(C(=O)NCCN2CCC(=C3c4ccccc4C=Cc4ccccc43)CC2)CC1
inactive: 1 nM 1.02% | 8.33 nM 0.48% | 100 nM 0.42% | 833.33 nM -2.21% | 10000 nM 1.23%

O=C1c2ccccc2C(=O)C1c1ccc(Br)cc1 [bromindione]
inactive: 1 nM -0.87% | 8.33 nM 2.1% | 100 nM -2.65% | 833.33 nM 1.04% | 10000 nM 0.05%

O=c1cc(-c2ccccc2)oc2cc(O)c(O)c(O)c12 [baicalein]
inactive: 1 nM 1.61% | 8.33 nM 3.69% | 100 nM -0.24% | 833.33 nM -2.55% | 10000 nM -5.11%

CC(=O)N(CC(O)CN(C(C)=O)c1c(I)c(C(=O)NCC(O)CO)c(I)c(C(=O)NCC(O)CO)c1I)c1c(I)c(C(=O)NCC(O)CO)c(I)c(C(=O)NCC(O)CO)c1I (stereo not given) [iodixanol]
inactive: 1 nM -1.14% | 8.33 nM 3.23% | 100 nM 2.34% | 833.33 nM -0.66% | 10000 nM -1.88%

CNCC[C@@H](Oc1ccccc1C)c1ccccc1 [atomoxetine]
inactive: 1 nM 1.13% | 8.33 nM 1.43% | 100 nM 3.37% | 833.33 nM 2.34% | 10000 nM -2.83%

CCOC(=O)[C@@H](C)Oc1ccc(Oc2nc3ccc(Cl)cc3o2)cc1 [fenoxaprop-p-ethyl]
inactive: 1 nM 0.1% | 8.33 nM -0.32% | 100 nM -2.57% | 833.33 nM 2.13% | 10000 nM -0.66%
